The results in this text go back to PubChem BioAssay (NCI).

Test systems include NCI-H226 lung; HOP-62 NSCLC; NCI-H460 lung; HOP-92 NSCLC; NCI-H522 lung; A549/ATCC NSCLC; 786-0 renal; COLO 205 colon; DU-145 prostate; K-562 leukemia; MALME-3M melanoma; MDA-MB-231 breast; RXF 393 renal; SF-268 CNS; SF-295 CNS; SF-539 CNS; UACC-257 melanoma; M14 melanoma; HCT-15 colon; NCI-H322M lung.
Experiment in all cases: NCI-60 one-dose screen, 48 h (100 = growth as untreated, 0 = no growth, -100 = all killed)
What all share (settings): 10 µM unless noted

Compounds without any hit were thinned out: in the full panel of roughly 83,000, 20% have a hit.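 Activity criterion: percent growth below 10, measured after cells in 96-well plates were exposed to a single compound concentration for 48 hours.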 Values without a mark were called inactive. The source made the active and inactive calls.

Take `N#Cc1c(-c2ccc(Cl)cc2)nc(SCc2ccc([N+](=O)[O-])cc2)nc1N1CCNCC1`: the growth was 85.2% with NCI-H226 lung; 57.1% with HOP-62 NSCLC; -66.6% (active) in the assay with NCI-H460 lung; -8.29% (active) in the assay on HOP-92 NSCLC; 64.1% with NCI-H522 lung; 5.31% (active) with A549/ATCC NSCLC. Also, the growth is -50% (active) in the assay on 786-0 renal; -82% (active) with COLO 205 colon; 0.384% (active) in the assay on DU-145 prostate; -32.2% (active) with K-562 leukemia; 48.4% in the assay on MALME-3M melanoma; -77.7% (active) in the assay on MDA-MB-231 breast. The growth in the assay on RXF 393 renal was -4.17% (active); in the assay on SF-268 CNS, 35.3%; in the assay with SF-295 CNS, 78.9%; with SF-539 CNS, -23% (active); with UACC-257 melanoma, 43.5%; in the assay with M14 melanoma, -81% (active). In the assay on HCT-15 colon, the growth was 1.91% (active).
Turning to `C#C[C@]1(O)CC[C@H]2[C@@H]3CC=C4c5sc(Nc6ccc(Cl)cn6)nc5CC[C@]4(C)[C@H]3CC[C@@]21C`, the growth in the assay on NCI-H226 lung is 77.1%; in the assay with HOP-62 NSCLC it was 34.8%; with NCI-H460 lung, 28.3%; with HOP-92 NSCLC, 59.5%; in the assay with A549/ATCC NSCLC, 50.3%; in the assay on 786-0 renal, -78.8% (active). Further, the growth in the assay on COLO 205 colon is 88.8%; in the assay with DU-145 prostate, 63.4%; in the assay with K-562 leukemia it was 9.48% (active); in the assay with MALME-3M melanoma it was 58.3%; in the assay on MDA-MB-231 breast, 27.2%; with RXF 393 renal, -53.2% (active). Also, the growth in the assay with SF-268 CNS was 43.7%; with SF-295 CNS, -63% (active); in the assay with SF-539 CNS, -30.8% (active); in the assay on UACC-257 melanoma it was -45.2% (active); in the assay on M14 melanoma, 50.7%; with HCT-15 colon, 39.7%.
Turning to `COc1cccc(NC2=CC(=O)C(C)=C(C)C2=O)c1`, the growth is 97% in the assay on NCI-H226 lung; 102% in the assay with NCI-H322M lung; 106% in the assay on HOP-62 NSCLC; 101% in the assay on NCI-H460 lung; 104% with HOP-92 NSCLC; 101% in the assay with A549/ATCC NSCLC. Also, the growth in the assay on 786-0 renal was 95.8%; in the assay on DU-145 prostate it was 113%; in the assay on K-562 leukemia, 12.5%; with MALME-3M melanoma, 101%; in the assay on MDA-MB-231 breast it was 41.4%; in the assay on RXF 393 renal, 55.8%. For the same molecule, the growth with SF-268 CNS was 74.5%; in the assay on SF-295 CNS it was 105%; in the assay on SF-539 CNS, 21.7%; in the assay with UACC-257 melanoma, 54.7%; with M14 melanoma it was 97%; in the assay with HCT-15 colon it was 91.9%.
Turning to `COc1ccc(-c2csc(N/N=C/c3c(-c4ccc(S(C)(=O)=O)cc4)nc4ccccn34)n2)cc1`, the growth is 115% in the assay on NCI-H226 lung; 121% in the assay on HOP-62 NSCLC; 109% in the assay on NCI-H460 lung; 99.9% in the assay with HOP-92 NSCLC; 104% with NCI-H522 lung; 105% with A549/ATCC NSCLC. In addition, the growth in the assay on 786-0 renal was 82.7%; with DU-145 prostate, 113%; in the assay on K-562 leukemia, 98.5%; in the assay on MALME-3M melanoma, 118%; with MDA-MB-231 breast, 107%; with RXF 393 renal, 114%. For the same molecule, the growth in the assay with SF-268 CNS is 110%; in the assay on SF-295 CNS it was 106%; with SF-539 CNS it was 107%; in the assay on UACC-257 melanoma, 112%; in the assay with M14 melanoma, 106%; in the assay with HCT-15 colon, 101%.
As for `Clc1ccc2oc3c(NCCCN4CCOCC4)c4ccccc4nc3c2c1`, the growth in the assay with NCI-H226 lung is 16.4%; in the assay on HOP-62 NSCLC, 43.5%; in the assay on NCI-H460 lung it was 6.4% (active); with HOP-92 NSCLC, 33%; in the assay on NCI-H522 lung, 28.2%; in the assay on A549/ATCC NSCLC, 25.1%. Also, the growth was 20% in the assay with 786-0 renal; 13.2% in the assay on COLO 205 colon; 16.8% in the assay on DU-145 prostate; 1.61% (active) with K-562 leukemia; 24.1% in the assay with MALME-3M melanoma; 25.2% in the assay with MDA-MB-231 breast. In addition, the growth with RXF 393 renal is 13.9%; with SF-268 CNS it was 38.1%; in the assay on SF-295 CNS, 17.4%; with SF-539 CNS, 19.9%; in the assay on UACC-257 melanoma it was 50.5%; in the assay with M14 melanoma, 31.8%. The growth in the assay on HCT-15 colon was 3.77% (active).
For the molecule `COc1cc(/C=C/C(=O)c2ccc(F)cc2)ccc1Oc1nc(NCCO)nc(N2CCOCC2)n1`, the growth in the assay on NCI-H226 lung is 87.8%; with HOP-62 NSCLC, 102%; in the assay on NCI-H460 lung, 94.2%; with HOP-92 NSCLC, 94.2%; in the assay with NCI-H522 lung, 64.9%; in the assay on A549/ATCC NSCLC, 101%. Also, the growth with 786-0 renal was 98.3%; in the assay on COLO 205 colon, 122%; in the assay with DU-145 prostate, 98.4%; in the assay with K-562 leukemia, 6.99% (active); with MALME-3M melanoma it was 78.8%; in the assay with MDA-MB-231 breast, 86.7%. For the same molecule, the growth with RXF 393 renal was 108%; with SF-268 CNS, 81%; in the assay on SF-295 CNS, 93.2%; in the assay with SF-539 CNS it was 88.2%; with UACC-257 melanoma it was 98.3%; in the assay on M14 melanoma, 84%. The growth in the assay with HCT-15 colon is 39.2%.
As to `CCCC(=O)NC(c1ccc(N(CC)CC)cc1)c1cc(C)c2cccnc2c1O` (stereo not drawn), the growth with NCI-H226 lung was 1.21% (active); in the assay on HOP-62 NSCLC it was 17.4%; in the assay with NCI-H460 lung, 1.53% (active); in the assay on HOP-92 NSCLC, 46.4%; in the assay with NCI-H522 lung, 15.9%; in the assay on A549/ATCC NSCLC, 28.7%. In addition, the growth in the assay on 786-0 renal is 0.0799% (active); with COLO 205 colon, 23.1%; with DU-145 prostate, 25.6%; with K-562 leukemia it was 14.6%; with MALME-3M melanoma, 16%; in the assay on MDA-MB-231 breast, 43.9%. For the same molecule, the growth in the assay on RXF 393 renal was 43.1%; in the assay with SF-268 CNS it was 27.6%; with SF-295 CNS, 17.6%; in the assay with SF-539 CNS, 11.3%; in the assay on UACC-257 melanoma, 24.9%; in the assay with M14 melanoma, -33% (active). Moreover, the growth in the assay on HCT-15 colon was 29.5%.
As for `O=C(CSc1nnc(-c2ccc3nc(-c4ccc(Cl)cc4)[nH]c3c2)o1)Nc1ccc(C(=O)/C=C/c2ccc(Cl)cc2)cc1`, the growth in the assay with NCI-H226 lung was 86%; in the assay on HOP-62 NSCLC, 97.9%; in the assay with NCI-H460 lung it was 102%; in the assay with HOP-92 NSCLC, 94.2%; in the assay on NCI-H522 lung, 88.4%; in the assay on A549/ATCC NSCLC, 95.5%. Further, the growth with 786-0 renal was 92.6%; in the assay on COLO 205 colon it was 118%; with DU-145 prostate it was 111%; in the assay with K-562 leukemia, 81.4%; with MALME-3M melanoma, 102%; in the assay with MDA-MB-231 breast, 90.6%. Also, the growth with RXF 393 renal was 104%; in the assay on SF-268 CNS it was 99.9%; in the assay on SF-295 CNS, 93%; in the assay with SF-539 CNS, 84.3%; in the assay with UACC-257 melanoma, 107%; in the assay on M14 melanoma it was 102%. The growth in the assay on HCT-15 colon was 89.8%.
With `Clc1ccc2oc3c(NCCCn4ccnc4)c4ccccc4nc3c2c1`, the growth in the assay on NCI-H226 lung is 40%; in the assay on HOP-62 NSCLC it was 66.2%; in the assay with NCI-H460 lung, -25.9% (active); in the assay on HOP-92 NSCLC it was 47.2%; with NCI-H522 lung, 48.3%; with A549/ATCC NSCLC, 32.7%. Moreover, the growth is 6.65% (active) with 786-0 renal; 55.2% in the assay with COLO 205 colon; 21.9% in the assay with DU-145 prostate; 4.86% (active) with K-562 leukemia; 57.1% in the assay on MALME-3M melanoma; 27.1% with MDA-MB-231 breast. Further, the growth in the assay on RXF 393 renal was 23.9%; in the assay on SF-268 CNS, 38.3%; in the assay on SF-295 CNS, 30.2%; with SF-539 CNS, 24.3%; in the assay on UACC-257 melanoma, 78.3%; with M14 melanoma it was 49.7%. In addition, in the assay on HCT-15 colon, the growth is 13%.
